Shown are actives, neighbours in structure and some others; about 7.9% of the full set was active somewhere.
NOMO-1 viab: STK33 inhibitor candidate reducing NOMO-1 cell viability. NOMO-1 AML viability, CellTiter-Glo luminescence, 72 h. inhibition, % (no concentration beside the values). actives 7.5% (n = 37,000). AID 2330; in the data active = inhibition above about 80%
MITF inh: blocks MITF activity; actives 0.28% (n = 37,000); inhibition, % (test concentration not listed); TRPM1 promoter luciferase, luminescence, 24 h; AID 2240; in the data active = inhibition above about 85%;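 note: human melanocyte line stably carrying TRPM1 promoter luciferase reporter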
Hedgehog inh: blocks Sonic Hedgehog signaling; inhibition, % (test concentration not listed); AID 2313; Shh-LIGHT2 Gli-luciferase reporter, 30 h; actives 2.1% (n = 22,000);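 active = mean inhibition across valid replicates above about 65%, limit read from the data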;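 note: pathway switched on by Shh-conditioned medium diluted 1 in 25 in low serum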
PD-1 reverse act: activators reversing PD-1 mediated T-cell inhibition | primary human CD4 T cells, PD-L1 beads, CellTiter-Glo 96 h | activation, % (no concentration beside the values) | 29,000 tested, under 10 active | AID 2316; call rule not given here;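 note: 0% = median vehicle wells and 100% = positive control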
Active calls of the source: *; nt = no result shown.

SMILES	NOMO-1 viab	MITF inh	Hedgehog inh	PD-1 reverse act
CC1CCC2(C)C(CC(O)C(O)C2(O)CO)C1(C)CCc1ccoc1 (stereo unspecified)	17	-14	-3	1
COC(=O)CNC(=O)c1cc(-c2ccccn2)nc2ccc(Cl)cc12	67	17	nt	nt
O=C(Nc1ccccc1Cl)c1cc2ccccc2cc1O	132*	36	nt	-4
CCn1c(SCC(=O)Nc2ccc(F)cc2)nnc1-c1ccc(Cl)cc1Cl	32	57	nt	1
COC(=O)c1ccc(C2C(C(=O)c3cc4ccccc4o3)C(=O)C(=O)N2Cc2ccncc2)cc1 (stereo unspecified)	-27	10	nt	3
COC(=O)C1CCCN1S(=O)(=O)c1ccccc1 (stereo unspecified)	93*	-3	-8	0
C=CCSc1nnc(-c2ccc(C)cc2)o1	11	38	-170	0
CC(C)(C)NC(=O)CSc1ccc(Cl)cc1	26	-47	-19	-2
CC12CCC(=O)C=C1CCC1(C)C2(C)CCC2(C)C(C(=O)CO)CCC21C (stereo unspecified)	94*	30	47	-8
O=C1C=CC(=O)N1c1ccccc1	114*	64	nt	-7
C[C@@H]1CCCCO[C@H](CN(C)Cc2ccc(C(F)(F)F)cc2)[C@@H](C)CN([C@H](C)CO)C(=O)c2cc(NC(=O)CCCCCC(=O)Nc3ccccc3N)ccc2O1	131*	46	nt	-1
C[C@H](CO)N1C[C@H](C)[C@H](CN(C)Cc2ccc(C(=O)Nc3ccccc3N)cc2)Oc2ccc(NS(=O)(=O)c3ccc(Cl)cc3)cc2CC1=O	141*	43	nt	-1
COc1ccccc1NC(=O)CNC(=O)c1ccc(OC)c(OC)c1	2	-11	nt	1
C[C@H](CO)N1C[C@H](C)[C@@H](CN(C)Cc2ccc(-c3ccccc3)cc2)Oc2ccc(NS(=O)(=O)c3ccc(Cl)cc3)cc2C1=O	62	2	27	-1
COc1ccc(C(=O)CSc2nnc(-c3ccccc3Cl)n2C)cc1OC	1	-11	nt	0
C[C@@H]1CN([C@@H](C)CO)C(=O)c2cccc(NC(=O)C3CCCCC3)c2O[C@H]1CN(C)CC1CCCCC1	95*	13	-21	nt
Cn1c(SCC(=O)Nc2ccccc2C(F)(F)F)nnc1-c1ccc(NC(=O)c2ccc(F)cc2)cc1	21	22	nt	3
C[C@@H]1CN([C@H](C)CO)C(=O)Cc2cc(NS(=O)(=O)c3cccs3)ccc2O[C@@H]1CN(C)Cc1ccc(Oc2ccccc2)cc1	118*	2	34	nt
CCOC(=O)c1sc(SCc2ccccc2)c2c1-c1sccc1N(C)S2(=O)=O	-18	9	35	-1
CCN(CC)c1cc(-c2cccs2)nc(SCC(=O)c2cccs2)c1C#N	122*	-1	50	-2
COc1cccc(-c2cc(=O)c3cc(OC)ccc3o2)c1	59	93*	-142	nt
C[C@@H]1CN([C@H](C)CO)C(=O)Cc2cc(NS(=O)(=O)c3cccs3)ccc2O[C@@H]1CN(C)Cc1ccc(C(=O)Nc2ccccc2N)cc1	116*	7	nt	0
Cc1nccc(-c2cccc(NS(=O)(=O)c3ccccc3C(F)(F)F)c2)n1	-14	29	26	3
Cc1cc2c(c(=O)n1CC1CCCO1)C(c1cccs1)C(C#N)=C(N)O2 (stereo unspecified)	11	-10	nt	0
CCn1c(SCC(=O)Nc2cccc(C(=O)O)c2)nnc1-c1ccc(Cl)cc1Cl	31	-19	nt	2
SMILES	NOMO-1 viab	MITF inh	Hedgehog inh	PD-1 reverse act
O=C(CCSc1nnnn1-c1ccccc1)Nc1ccc(Cl)cc1	7	0	nt	nt
Cc1ccc(S(=O)(=O)Nc2ccc3c(c2)CC(=O)N([C@H](C)CO)C[C@H](C)[C@H](CN(C)Cc2ccc(-c4ccccc4)cc2)O3)cc1	84*	-6	nt	nt
CC1(C)CC[C@]2(C(=O)O[C@@H]3O[C@H](CO)[C@@H](O)[C@H](O)[C@H]3O)CC[C@]3(C)C(=CCC4[C@@]5(C)C[C@@H](O)[C@H](O)[C@](C)(CO)C5CC[C@]43C)C2[C@@H]1O (stereo partly specified)	120*	12	-5	-1
CCOC(=O)c1c(NC(=O)C2(C)Cc3ccccc3C(=O)O2)sc(C)c1C (stereo unspecified)	37	-18	nt	-4
Cc1ccc(S(=O)(=O)Nc2ccc3c(c2)C(=O)N([C@H](C)CO)C[C@H](C)[C@@H](CN(C)Cc2ccccc2)OCCCC[C@@H](C)O3)cc1	30	-11	68*	-3
COc1ccc(OC)c(C(=O)c2coc3ccc(O)cc23)c1	136*	-5	20	0
COc1ccc(S(=O)(=O)Nc2ccc3c(c2)C(=O)N([C@@H](C)CO)C[C@@H](C)[C@@H](CN(C)Cc2ccc(-c4ccccc4)cc2)O3)cc1	91*	48	11	-2
C[C@@H]1CN([C@H](C)CO)C(=O)c2cccc(NC(=O)Nc3ccccc3)c2O[C@@H]1CN(C)C(=O)Nc1ccc(C(F)(F)F)cc1	16	-5	13	-1
O=C(Nc1ccccc1C(=O)OCc1ccc([N+](=O)[O-])cc1)c1ccco1	22	-47	nt	-1
O=C(CC1NCCNC1=O)Nc1ccccc1[N+](=O)[O-] (stereo unspecified)	12	-6	nt	nt
COc1ccc(OC)c(-n2c(=S)[nH]c3cc(C(=O)NCc4ccc(F)cc4)ccc3c2=O)c1	17	4	77*	0
C[C@@H]1CN([C@H](C)CO)C(=O)c2cccc(NC(=O)c3ccncc3)c2O[C@@H]1CN(C)Cc1ccc(C(=O)Nc2ccccc2N)cc1	128*	27	nt	-1
C[C@@H]1CN([C@H](C)CO)C(=O)c2cc(NC(=O)Nc3ccc4c(c3)OCO4)ccc2O[C@H]1CN(C)Cc1ccc(Oc2ccccc2)cc1	-2	-2	nt	3
C[C@H](CO)N1C[C@H](C)[C@H](CN(C)Cc2ccccc2)Oc2ccc(NS(=O)(=O)c3ccccc3)cc2C1=O	-11	-2	16	0
C[C@@H]1CN([C@@H](C)CO)C(=O)Cc2cc(NC(=O)Cc3cn(C)c4ccccc34)ccc2O[C@@H]1CN(C)Cc1ccc(-c2ccccc2)cc1	40	22	14	-3
C[C@@H]1CN([C@H](C)CO)C(=O)Cc2cc(NC(=O)Nc3ccc(F)cc3)ccc2O[C@@H]1CN(C)Cc1ccc(Oc2ccccc2)cc1	114*	9	43	-6
COc1ccc(C(=O)CSc2nnc(-c3ccc(OC)c(OC)c3)n2-c2ccc(C)cc2)cc1	39	-10	nt	nt
OC(c1cc(C(F)(F)F)nc2c(C(F)(F)F)cccc12)C1CCCCN1 (stereo unspecified)	129*	4	12	-7
CCc1ccc(C2C(C#N)=C(C)NC3=C2C(=O)CC(C)(C)C3)cc1 (stereo unspecified)	86*	33	nt	-1
C[C@H](CO)N1C[C@H](C)[C@H](CN(C)C(=O)NC2CCCCC2)Oc2c(NS(=O)(=O)c3cccs3)cccc2C1=O	58	15	68*	-2
COc1cc(O)c2c(c1)O[C@H](c1ccc(O)c(O)c1)[C@@H](OC(C)=O)C2=O	65	-37	-15	-2
C=C1CC[C@@H]2[C@](C)(CO)[C@H](O)CC[C@@]2(C)[C@@H]1C/C=C1/C(=O)OC[C@H]1O	108*	33	39	-14

Bioassay records from PubChem BioAssay.
